Data taken from ChEMBL document CHEMBL3433997, “St. Jude Leishmania screening dataset” (2016).

Assays:
Type in all cases: functional
[1] = target: Solute carrier family 2, facilitated glucose transporter member 1 (Homo sapiens) (UniProt P11166); assay: ST_JUDE_LEISH: Cytotoxicity at 2uM final concentration against transgenic Leishmania Mexicana promastigotes LmGLUT1 that are glucose transport deficient and complemented with the human glucose transporter GLUT1. Activity is measured by DNA content using SYBR green in vitro
Sequence of Solute carrier family 2, facilitated glucose transporter member 1 (Homo sapiens) (P11166 whole entry): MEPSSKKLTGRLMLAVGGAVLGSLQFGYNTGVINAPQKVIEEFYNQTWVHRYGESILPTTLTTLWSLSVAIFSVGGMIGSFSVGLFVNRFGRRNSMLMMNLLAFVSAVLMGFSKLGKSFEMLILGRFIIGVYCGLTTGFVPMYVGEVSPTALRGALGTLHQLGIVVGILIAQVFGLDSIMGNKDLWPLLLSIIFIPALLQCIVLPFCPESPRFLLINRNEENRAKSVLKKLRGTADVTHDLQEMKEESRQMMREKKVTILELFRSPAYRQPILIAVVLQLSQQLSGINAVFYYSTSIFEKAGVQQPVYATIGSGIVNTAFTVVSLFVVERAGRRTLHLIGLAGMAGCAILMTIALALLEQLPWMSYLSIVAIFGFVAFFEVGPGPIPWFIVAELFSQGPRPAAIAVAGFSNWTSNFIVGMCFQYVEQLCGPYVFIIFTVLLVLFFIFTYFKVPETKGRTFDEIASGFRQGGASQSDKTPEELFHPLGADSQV

[2] = target: Hexose transporter 1 (Plasmodium falciparum) (UniProt O97467); assay: ST_JUDE_LEISH: Cytotoxicity at 2uM final concentration against transgenic Leishmania Mexicana promastigotes LmPfHT that are glucose transport deficient and complemented with the Plasmodium falciparum hexose transporter. Activity is measured by DNA content using SYBR green in vitro
[3] = target: Glucose transporter (Leishmania mexicana) (UniProt O61059); assay: ST_JUDE_LEISH: Cytotoxicity at 2uM final concentration against transgenic Leishmania Mexicana promastigotes LmGT2 that are glucose transport deficient and complemented with the L. Mexicana glucose transporter 2. Activity is measured by DNA content using SYBR green in vitro

Row | SMILES | inhibition [1] [%] | inhibition [2] [%] | inhibition [3] [%]
1 | FC(F)(F)c1ccc2[nH]c(-c3ccc(-c4ccc(CNCCc5ccncc5)cc4)cc3)nc2c1 | 1.37 | -3.26 | 0.57
2 | Cc1cccc(C)c1C1CCN(CCCCNC(=O)c2cc3ccccc3[nH]2)CC1 | 1.79 | 0.17 | 0.3
3 | N#Cc1cccc(C(=O)NC2CCN(CCCCCNC(=O)/C=C/c3ccc(Cl)c(Cl)c3)CC2)c1 | 5.7 | 5.26 | 7.61
4 | COc1cc(NC(=O)N2CCOC(CCN3CCC4(CCc5ccccc54)CC3)(c3ccc(Cl)c(Cl)c3)C2)cc(OC)c1OC (stereo not drawn) | 18.1 | 15.1 | 14.1
5 | COc1ccc(CCNCCCCCCNCCCc2ccc(Cl)cc2)cc1OC | 4.72 | 2.45 | 4.39
6 | CCc1c[nH]c2c(N3CCCC3=O)cc(C(=O)N[C@@H](Cc3ccccc3)[C@H](O)CNC(C)(C)CCCC(C)C)cc12 | 12.2 | 9.72 | 8.72
7 | Cc1cccc2nc(-c3ccc(-c4ccc(C(=O)NCCN5CCCC5)cc4)cc3)[nH]c12 | 0.86 | -1.27 | -0.61
8 | CCN1CCN(Cc2ccc(NC(=O)c3cc4ccc5cccnc5c4[nH]3)cc2)CC1 | 17.2 | 15.9 | 11.4
9 | CCCN1CCN(c2cc(NCC)c3c4c(onc24)-c2ccccc2C3=O)CC1 | 7.98 | 8.22 | 6.9
10 | O=C1OC2(CN1CC1CCN(Cc3ccc(-n4ccnc4)cc3)C1)c1ccccc1-c1ccccc12 (stereo not drawn) | 4.6 | 5.24 | 2.86
11 | CC(C)CCN1CCC(Oc2ccc(NC(=O)c3ccccc3)cc2Cl)CC1 | 1.25 | 3.09 | 2.86
12 | CNc1ccc(CNCc2cccc(-c3ccc(-c4nc5ccccc5[nH]4)cc3)c2)cc1 | 0.78 | -1.69 | -1.34
13 | CCCCN1CC[C@@H](CCC(O)c2ccnc3ccc(OCCC(C)C)cc23)[C@@H](CC)C1 (stereo partly drawn) | 1.18 | 4.04 | 3.24
14 | O=C(NCC1CN(Cc2ccc(N3CCCC3)o2)CCCO1)c1ccc2c(c1)OCO2 (stereo not drawn) | -0.31 | 0.65 | 2.95
15 | COc1cccc(C(=O)NCCc2cccc(Cl)c2)c1OCc1ccccc1 | 0.04 | -0.53 | -0.7
16 | COc1ccc(CN2CCC(CNC(C)c3cccc4ccccc34)CC2)cc1 (stereo not drawn) | 7.32 | 12.7 | 5.96

Row | SMILES | inhibition [1] [%] | inhibition [2] [%] | inhibition [3] [%]
17 | CC1CC(C)CN(CCCNc2ccc(C(=O)Nc3ccc(C(F)(F)F)cc3)cc2[N+](=O)[O-])C1 (stereo not drawn) | 3.92 | 0.64 | 1.47
18 | CCC[C@@H]([C@@H](CC(C)C)C(=O)N[C@@H](CCC/N=C(/N)NS(C)(=O)=O)C(=O)Nc1nccs1)N(O)C=O | 7.57 | 9.74 | 6.5
19 | COc1ccc(S(=O)(=O)NC2CCN(c3ccc(C(F)(F)F)cc3NC(=O)OCC(C)C)CC2)cc1 | 0.36 | 1.75 | 2.43
20 | COCCN1CCC(CNCC(C)(C)c2nc(-c3ccc(Cl)c(O)c3)c(-c3ccncc3)[nH]2)CC1 | 7.22 | 7.6 | 7.7
21 | N#Cc1cc([N+](=O)[O-])ccc1-n1nc(-c2cccc(Cl)c2)n(Cc2ccco2)c1=S | 1.94 | 1.56 | -3.52
22 | Cc1cccc2nc(-c3cccc(-c4cccc(NC(=O)c5ccncc5)c4)c3)[nH]c12 | 3.32 | 3.01 | 4.27
23 | N#Cc1cccc(-c2cccc(C(=O)NC3CCC(CCN4CCc5ccc(C#N)cc5CC4)CC3)c2)c1 (stereo not drawn) | 10.8 | 8.62 | 11.2
24 | CC(C)(C)NCCN(Cc1ccc(-c2ccc(C(F)(F)F)cc2)cc1)C(=O)Cn1c(CCc2cccc(F)c2F)nc(=O)c2ccccc21 | 3 | 5 | 1.15
25 | Cc1cc(F)ccc1-c1nc(Nc2ccncc2)c2ccn(C)c2n1 | 1.12 | 2.6 | 0.38
26 | CN(C)CCC1CCCc2ccc(NC(=O)Nc3cccc(Cl)c3Cl)cc21 (stereo not drawn) | 1.81 | 2.38 | 1.03
27 | O=C(/C=C/c1ccc(Cl)c(Cl)c1)NCCCCCN1CCC(CCNC(=O)C2(c3ccc(Cl)cc3)CC2)CC1 | 16.5 | 6.12 | 3.58
28 | CCn1c(-c2nonc2N)nc2c(-c3cccc(NC(=O)Nc4ccc5c(c4)CCC5)c3)ncc(OCCCN)c21 | 2.61 | 3.19 | 2.89
29 | COc1ccc(C2CC(c3ccccc3O)=NN2C(=O)c2ccco2)cc1OC (stereo not drawn) | 0.86 | 1.48 | -2.92
30 | CC1(C)NC(N)=NC(=N)N1OCc1ccc(-c2ccccc2)cc1 | 6.01 | 5.93 | 3.79
31 | O=C(Nc1cccc(C(F)(F)F)c1)Nc1nc2ccc([N+](=O)[O-])cc2s1 | 4.59 | 4.44 | 0.91
